This note sets out measurements from PubChem BioAssay (NCI).

The panel holds about 83,000 compounds, 20% with a hit somewhere; the sample as a whole holds those more often.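 Note: values are percent growth. 100 is the growth of untreated cells, values between 100 and 0 indicate rising inhibition; between -100 and 0 indicates cell death.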 Values without a mark were called inactive. Calls of active or inactive are those of the source. How the source made its calls: active means growth percent below 10; inactive means the rest.

Among the test systems are NCI-H23 lung; NCI-H226 lung; NCI-H322M lung; HOP-62 NSCLC; HOP-92 NSCLC; NCI-H522 lung; A549/ATCC NSCLC; 786-0 renal; COLO 205 colon; DU-145 prostate; K-562 leukemia; MALME-3M melanoma; MDA-MB-231 breast; RXF 393 renal; SF-268 CNS; SF-295 CNS; SF-539 CNS; UACC-257 melanoma; M14 melanoma.
Assay in all cases: NCI-60 one-dose screen, 48 h (100 = growth as untreated, 0 = no growth, -100 = all killed)
What all share (conditions): 10 µM unless noted

Consider `COc1ccc(C(=O)c2cc(OC)c(C)c(OC)c2)cc1OC(=O)CCl`, for which the growth in the experiment with NCI-H23 lung is 27.4%; with NCI-H226 lung it was 104%; in the experiment with NCI-H322M lung, 44%; with HOP-62 NSCLC it was 30.2%; with HOP-92 NSCLC, 75.8%; with NCI-H522 lung, 16.2%. Moreover, the growth was 28.5% with A549/ATCC NSCLC; 42% with 786-0 renal; 80.8% with COLO 205 colon; 12.7% with DU-145 prostate; 9.2% (active) in the experiment on K-562 leukemia; 69.2% in the experiment on MALME-3M melanoma. Besides, the growth in the experiment on MDA-MB-231 breast was 30.3%; in the experiment with RXF 393 renal, 18.4%; in the experiment with SF-268 CNS it was 44.9%; with SF-295 CNS it was 17.6%; in the experiment with SF-539 CNS, -7.95% (active); in the experiment with UACC-257 melanoma, 60.3%. Moreover, the growth in the experiment on M14 melanoma was 6% (active).

With `N#CC(C#N)=C1NC(c2ccccc2)=C(c2ccccc2)C(c2ccccc2Cl)=C1C#N`, the growth in the experiment with NCI-H23 lung is 93.5%; in the experiment on NCI-H226 lung it was 108%; with NCI-H322M lung, 107%; in the experiment with HOP-62 NSCLC, 109%; with HOP-92 NSCLC it was 109%; in the experiment on NCI-H522 lung it was 85.5%. Moreover, the growth was 84% in the experiment on A549/ATCC NSCLC; 97.6% in the experiment on 786-0 renal; 123% with COLO 205 colon; 112% in the experiment on DU-145 prostate; 98.1% in the experiment on K-562 leukemia; 108% in the experiment with MALME-3M melanoma. Further, the growth in the experiment on MDA-MB-231 breast was 110%; with RXF 393 renal, 121%; with SF-268 CNS it was 109%; in the experiment with SF-295 CNS it was 101%; with SF-539 CNS it was 108%; in the experiment with UACC-257 melanoma it was 75%. In addition, the growth in the experiment on M14 melanoma was 106%.

As to `O=C(CCCC(=O)Nc1ccc(-n2nnc3cc(Cl)c(Cl)cc32)cc1)Nc1ccc(-n2nnc3cc(Cl)c(Cl)cc32)cc1`, the growth was 40.2% in the experiment on NCI-H23 lung; 49.9% in the experiment on NCI-H226 lung; 59.9% in the experiment with NCI-H322M lung; 28% with HOP-62 NSCLC; 77.6% with HOP-92 NSCLC; 37.4% in the experiment on NCI-H522 lung. Also, the growth in the experiment with A549/ATCC NSCLC was 34%; in the experiment on 786-0 renal, 49.6%; in the experiment on COLO 205 colon, 72.2%; with DU-145 prostate, 33.6%; with K-562 leukemia it was 54.8%; with MALME-3M melanoma, 48.2%. Further, the growth with MDA-MB-231 breast is 49.9%; in the experiment on RXF 393 renal, 48.1%; in the experiment on SF-268 CNS it was 60.8%; in the experiment with SF-295 CNS it was 53.1%; in the experiment with SF-539 CNS, 56.7%; with UACC-257 melanoma it was 66.5%. Moreover, in the experiment on M14 melanoma, the growth was 68%.

As for `CC(C)C1=C[C@@]23CC[C@H]4[C@](C)(COCCC#N)CCC[C@]4(C)[C@H]2C[C@@H]1[C@@H]1[C@H]3[C@@H](OCCC#N)CC[C@@H]1OCCC#N`, the growth with NCI-H23 lung was 35.7%; in the experiment on NCI-H226 lung, 39.8%; in the experiment with NCI-H322M lung, 86.1%; in the experiment on HOP-62 NSCLC, 65%; in the experiment on HOP-92 NSCLC, 53%; with NCI-H522 lung it was 25%. Also, the growth with A549/ATCC NSCLC is 27.6%; in the experiment on 786-0 renal, 54.3%; in the experiment on COLO 205 colon, 17.4%; with DU-145 prostate, 51.4%; in the experiment with K-562 leukemia, 20.2%; with MALME-3M melanoma, 61.4%. For the same compound, the growth is 59.5% in the experiment on MDA-MB-231 breast; 11.8% with RXF 393 renal; 48.4% in the experiment on SF-268 CNS; 28.7% in the experiment on SF-295 CNS; 52.8% in the experiment on SF-539 CNS; 40.9% in the experiment with UACC-257 melanoma. For the same compound, the growth with M14 melanoma was 31.4%.

In the case of `C#C[C@@]1(O)[C@@H](CO)O[C@@H](n2cc(-c3ccco3)c3c(N)ncnc32)[C@@H]1O`, the growth with NCI-H23 lung was 78.6%; in the experiment on NCI-H226 lung, 70.7%; with NCI-H322M lung it was 69.5%; in the experiment with HOP-62 NSCLC it was 67.7%; in the experiment on HOP-92 NSCLC it was 30%; in the experiment on NCI-H522 lung, 61.7%. The growth was 68.5% in the experiment with A549/ATCC NSCLC; 85.6% in the experiment with 786-0 renal; 46.4% in the experiment with COLO 205 colon; 67.9% in the experiment on DU-145 prostate; 86.1% in the experiment on K-562 leukemia; 59.4% with MALME-3M melanoma. Also, the growth in the experiment on MDA-MB-231 breast was 102%; in the experiment with RXF 393 renal it was 80.9%; with SF-268 CNS it was 83%; in the experiment on SF-295 CNS, 76.9%; in the experiment on SF-539 CNS, 46%; in the experiment with UACC-257 melanoma, 89.3%. Also, the growth in the experiment with M14 melanoma is 69.9%.

Regarding `c1ccc2c3c([nH]c2c1)C(c1ccc(C2NCCc4c2[nH]c2ccccc42)cc1)NCC3` (configuration not stated), the growth in the experiment with NCI-H23 lung was 72.4%; with NCI-H226 lung, 77.1%; with NCI-H322M lung, -1.54% (active); in the experiment on HOP-62 NSCLC, -70.3% (active); with HOP-92 NSCLC it was 20.8%; in the experiment on NCI-H522 lung it was -72.4% (active). Moreover, the growth in the experiment on A549/ATCC NSCLC was -85.1% (active); in the experiment with 786-0 renal, -68.1% (active); with COLO 205 colon, -81.5% (active); with DU-145 prostate it was -35.1% (active); in the experiment with K-562 leukemia it was -57.6% (active); in the experiment on MALME-3M melanoma it was -50.3% (active). For the same compound, the growth in the experiment with MDA-MB-231 breast is -56.2% (active); in the experiment on RXF 393 renal, 33.9%; with SF-268 CNS, -29.2% (active); in the experiment with SF-295 CNS, -72.2% (active); with SF-539 CNS, -15.5% (active); in the experiment on UACC-257 melanoma, -41.7% (active). In the experiment with M14 melanoma, the growth was -84.9% (active).

As to `COc1cc(/C=C/CO)cc(OC)c1O[C@@H]1O[C@H](CO)[C@@H](O)[C@H](O)[C@H]1O`, the growth was 102% with NCI-H23 lung; 86.2% in the experiment on NCI-H226 lung; 107% with NCI-H322M lung; 94.2% in the experiment with HOP-62 NSCLC; 94% with HOP-92 NSCLC; 94.8% in the experiment on NCI-H522 lung. Further, the growth in the experiment with A549/ATCC NSCLC is 91.7%; with 786-0 renal, 96.7%; in the experiment on COLO 205 colon, 107%; in the experiment with DU-145 prostate, 110%; in the experiment on K-562 leukemia, 96.6%; in the experiment with MALME-3M melanoma, 102%. The growth with MDA-MB-231 breast is 90.2%; with RXF 393 renal, 100%; with SF-268 CNS, 102%; in the experiment on SF-295 CNS, 98.7%; in the experiment with SF-539 CNS, 105%; in the experiment on UACC-257 melanoma, 96.3%. For the same compound, the growth in the experiment with M14 melanoma is 104%.

For the compound `C=C1C(=O)O[C@H]2[C@H]1CC/C(COC(=O)/C=C/c1cccnc1)=C\CC[C@@]1(C)O[C@@H]21`, the growth in the experiment on NCI-H23 lung was 56.2%; in the experiment on NCI-H226 lung, 38.5%; with NCI-H322M lung it was 93.6%; in the experiment with HOP-62 NSCLC it was 72.4%; with HOP-92 NSCLC, 19.1%; in the experiment on NCI-H522 lung it was -43.5% (active). For the same compound, the growth is 61.8% in the experiment with A549/ATCC NSCLC; 2.95% (active) with 786-0 renal; -46% (active) in the experiment with COLO 205 colon; 13.1% in the experiment on DU-145 prostate; 6.99% (active) in the experiment with K-562 leukemia; -35.9% (active) in the experiment on MALME-3M melanoma. Besides, the growth is 38.7% in the experiment on MDA-MB-231 breast; -9.04% (active) in the experiment with RXF 393 renal; 57.6% in the experiment on SF-268 CNS; 84.4% with SF-295 CNS; 6.08% (active) in the experiment with SF-539 CNS; 28.9% with UACC-257 melanoma. In the experiment with M14 melanoma, the growth was 26.3%.
